Measurements as given in PubChem BioAssay AID624297 (National Center for Advancing Translational Sciences (NCATS), 2012).
Among all 340,000 compounds or so, about 6,200 (1.8%) were called active. Not shown: some 10% with an inconclusive outcome. The full list was thinned out, with actives kept by preference. Values without a mark were called inactive. Calls come from the whole dose curve; as a rule, active = well fitted activation curve with a large enough effect; inconclusive = small, poorly fitted or top-dose-only effect; inactive = no such curve, though single readings can be large or run the other way.

Test: A quantitative high throughput screen for small molecules that induce DNA re-replication in SW480 colon adenocarcinoma cells. For re-replication activation: % of control where 0% means no effect. Note: nearly all actives have a fitted effect of over 55% in size.
Conditions: Hoechst DNA content imaging, 48 h; series mostly up to 46.1 µM; re-replication activation: at the top concentration
Excerpt: H Molecular Libraries Probe Production Network [MLPCN] NIH Chemical Genomics Center [NCGC] MLPCN Grant: Fast Track K99 CA136555 Assay Provider: Melvin DePamphilis, NICHD, NIH Assay Overview Eukaryotic cells normally restrict genome duplication to once per cell division. When this process is aberrant, DNA re-replication occurs when cells reinitiate DNA replication before the first round of replication is complete. DNA re-replication induces the DNA damage response, arrests cell proliferation, and triggers apoptosis. The cell cycle components cyclin A, Cdt-1, Cdc6 and geminin are critical regulators of this process and their misregulation results in DNA re-replication in normal and cancer cells. To identify compounds that induce re-replication in normal cells, an image-based assay was used to measure DNA content of nuclei, as detected by the fluorescent DNA binding dye, Hoechst. Cell nuclei were imaged by a fluorescence scanning plate imager and compounds that induce DNA re-replication were identified by the increase of nuclei with elevated fluorescence intensity
For screening, 250 cells in 5 uL/well were dispensed into black clear 1536-well plates (Aurora) using a solenoid-based dispenser. Following transfer of 23 nL compound or DMSO vehicle by a pin tool, the plates were incubated 48 hr at 37 C and 5% CO2. After addition of 1 uL/well Hoescht stain, the plates were incubated 40 min at 37 C, 5% CO2 and total intensity of fluorescent objects (nuclei) were enumerated by an Acumen Explorer Ex3 (TTP LabTech) fluorescence scanning plate imager (405 nm excitation, 500-530 nm emission). Keywords: NIH Roadmap, MLPCN, MLI, MLSMR, qHTS, NCGC, DNA replication, cancer
Potency is the fitted concentration of half-maximal effect.

Row | SMILES | re-replication activation [%] | Potency
1 | CC/C(=C\c1ccc(Cl)cc1)c1ccncc1 | -2.36 | 
2 | O=C(CN1C(=O)NC2(CCCC2)C1=O)Nc1cc(C(F)(F)F)ccc1N1CCOCC1 | -2.75 | 
3 | CC(OC(=O)c1cc2ccccc2[nH]1)C(=O)N(C)c1ccccc1 (stereo not drawn) | 4.01 | 
4 | COc1ccc(OCCNC(=O)c2cc(C3CC3)nc3c2cnn3C(C)C)cc1 | -6.37 | 
5 | Cc1cc(C)nc(NC(=O)Nc2ccccc2C(F)(F)F)n1 |  | 16.4 µM (active)
6 | N#Cc1c(-c2ccccc2)cc(-c2ccccc2)nc1SCC(=O)O | -1.38 | 
7 | CCN(CC)S(=O)(=O)c1ccc(N2CCCC2)c(NC(=O)c2ccc([N+](=O)[O-])o2)c1 |  | 13 µM (active)
8 | O=C(/C=C/c1ccc(N2CCOCC2)cc1)c1ccccc1 | -2.13 | 
9 | O=C(NCCc1ccccc1)c1cccc(NC(=O)c2ccccc2)c1 | -30.1 | 
10 | O=C(NCCC1CCCCN1S(=O)(=O)c1cccs1)C(=O)Nc1ccc(F)cc1F (stereo not drawn) |  | 11.2 µM (active)
11 | CCCN1C2CCCC1CC(NC(=O)c1cccc(OC)c1)C2 (stereo not drawn) | -3.5 | 
12 | COc1ccc(Nc2nnc(C)c3ccccc23)cc1 | -1.06 | 
13 | CCCN1C2CCCC1CC(NC(=O)NC13CC4CC(CC(C4)C1)C3)C2 (stereo not drawn) | -6.15 | 
14 | COc1ccccc1N1N=C(c2cccs2)CC1c1ccccc1 (stereo not drawn) |  | 2.59 µM (active)
15 | O=C(CC1Nc2ccccc2NC1=O)Nc1ccccc1 (stereo not drawn) |  | 12.6 µM (active)
16 | COCCN(C(=O)C(C)N1C(=O)c2ccccc2C1=O)c1c(N)n(CC(C)C)c(=O)[nH]c1=O (stereo not drawn) | -2.99 | 
17 | C=CCC[C@H](Cc1ccc(F)cc1)C(=O)OC[C@@H](NC(=O)[C@@H](CC=C)CC(=O)N[C@H](CO)Cc1ccccc1)C(C)(C)C | 0.781 | 
18 | COc1ccccc1C(=O)OCC(=O)Nc1cccc(S(=O)(=O)NC2=NCCCCC2)c1 | -8.34 | 
19 | Cc1ccsc1C(=O)N/N=C/c1ccc([N+](=O)[O-])cc1 | -5 | 
20 | Nn1c(SCC(=O)Nc2ccc3c(c2)CCC3)nnc1C1CC1 | -5.39 | 
21 | CCO[C@H]1OC(C(=O)NCc2ccccc2)=C[C@@H](c2coc3ccccc3c2=O)[C@@H]1CCCO | -2.42 | 
22 | COc1ccc(Nc2cc(=O)oc3ccccc23)cc1 |  | 5.17 µM (active)
23 | COc1ccccc1N(CC(=O)Nc1ccc(C)cc1Cl)S(=O)(=O)c1cccs1 | 0.978 | 
24 | Cc1cc(C(=O)COc2ccc(Br)cc2F)c(C)n1C1CC1 | -11.4 | 

Row | SMILES | re-replication activation [%] | Potency
25 | Oc1ccccc1/C=N/n1c(-c2cccs2)n[nH]c1=S | -3.38 | 
26 | COc1ccc(CCNC(=O)c2ccc(NC(=O)CC3SC(N4CCCCC4)=NC3=O)cc2)cc1OC (stereo not drawn) | -35 | 
27 | CN1OC(COC(=O)c2ccc(Cl)cc2)CC1c1ccccc1 (stereo not drawn) | -2.4 | 
28 | CCOC(=O)C(CO)NC(=O)C1(NC(C)=O)CCCC1 (stereo not drawn) | -10.1 | 
29 | O=C(Oc1ccc(Br)cc1)c1cccnc1 | -2.56 | 
30 | O=C(Nc1ccc2c(c1)OCO2)C1CC1(Cl)Cl (stereo not drawn) | -4.89 | 
31 | COc1ccc2nc(N3C(=O)C(O)=C(C(=O)c4ccco4)C3c3ccco3)sc2c1 (stereo not drawn) | -4.84 | 
32 | CC(=O)C(CC(=O)N1CCCC1)C(=O)Nc1ccc(Cl)cc1 (stereo not drawn) | -3.64 | 
33 | CCCCN1CC(COCc2ccccc2)OCCS1(=O)=O (stereo not drawn) | 1.34 | 
34 | c1ccc(-n2nnnc2NC2CCCCCC2)cc1 |  | 3.66 µM (active)
35 | O=C(COc1ccccc1F)NNC(=O)c1cc(Br)ccc1Cl | 6.76 | 
36 | CSc1ncnc2c1ncn2CC(=O)C1CCC2C3CCC4=CC(=O)CCC4(C)C3CCC12C (stereo not drawn) | 5.31 | 
37 | CN(CC(=O)O)C(=O)c1ccccc1 | -2.02 | 
38 | COc1cc2c(cc1OC)C1C(=O)c3cc(OS(C)(=O)=O)c(OC)cc3C1N(C)C2=O (stereo not drawn) |  | 7.31 µM (active)
39 | CCCSc1nc2sc3c(c2c(=O)n1-c1ccc(OC)cc1)CCN(C)C3 |  | 1.84 µM (active)
40 | CSCCC(NC(=O)c1ccccc1)C(=O)N1CCN(Cc2ccc(Cl)cc2)CC1 (stereo not drawn) | -284 | 
41 | O=C(CSc1ncn[nH]1)Nc1ccc(Br)cc1Br | 0.649 | 
42 | COC(=O)[C@]1(C)N[C@H](CN(C)C(=O)c2ccc(C(C)(C)C)cc2)[C@@H]2C(=O)N(C)C(=O)[C@@H]21 | -3.69 | 
43 | CCn1nc(NC(=O)c2ccco2)c2cc3ccc(C)cc3nc21 |  | 9.2 µM (active)
44 | O=C(NCCC(=O)N1O[C@@H]2C=C[C@H]1C2)OCC1c2ccccc2-c2ccccc21 | 0.0882 | 
45 | CN(C)S(=O)(=O)c1cc(C(=O)Nc2ccn(C)n2)c(Cl)cc1Cl | 3.79 | 
46 | CC1CC(C)CN(CC(=O)N2c3ccccc3CCc3ccccc32)C1 (stereo not drawn) |  | inactive
47 | COc1cc(/C=C2\CCCc3c2nc2ccccc2c3C(=O)O)cc(Cl)c1O | -2.95 | 
48 | O=C1COc2ccc(C(=O)CSc3ccc(Br)cc3)cc2N1 | 1.01 | 
